In all, about 48,000 compounds went through this assay and about 13,000 (27%) showed an effect of 50% or more. Some of the results follow.
Each compound was assayed on Wolbachia pipientis (assay: Anti-Wolbachia Cell-Based Screen). Conditions: 5 µM.
Assay type: functional
Parameters: scale not given: in the data most compounds retested in dose-response had high values
For Cc1ccc(N2CCCC(N(C)Cc3nnc(C4CC4)o3)C2)nn1 (stereo not drawn), the “Percent Effect” value was -13.84%. With CC(C)c1nnc2n1CCN(C(=O)c1ccc(OCC(N)=O)cc1)C2 the “Percent Effect” value was -11.93%. For COc1ccccc1OCc1nc(C(C)C)no1, the “Percent Effect” value was -14.46%. For Cc1ccccc1C(=O)NC[C@@H]1CCN(C(=O)c2cccn2C)C[C@H]1O, the “Percent Effect” value was 2.167%. O=C(C1CC1)N1CCc2nc(C3CCN(C(=O)C4CC4)C3)nc(O)c2C1 (stereo not drawn) was tested, and the “Percent Effect” value was 98.35%. In the case of CCCN1CCCn2nc(CNC(=O)CCc3scnc3C)cc2C1, the “Percent Effect” value is reported as 1.883%. Cc1cc(CN2CCC(c3cc(Cc4ccccc4)n[nH]3)CC2)[nH]n1 was tested, and the “Percent Effect” value was 25.91%. For Cc1ccc(S(=O)(=O)N(C)CC(C)O)c(F)c1 (stereo not drawn), the “Percent Effect” value was 4.809%. With CC(=O)N1CCCC1c1nnn2cc(NCc3cccnc3)ccc12.O=C(O)C(F)(F)F.O=C(O)C(F)(F)F (stereo not drawn) the “Percent Effect” value was 4.094%. For CCCSc1ncc(-c2nccn2CCC(N)=O)cn1, the “Percent Effect” value was -44.89%. In the case of O=C(NC1CCCCC1)N1CCC(N2Cc3ncccc3C2=O)CC1, the “Percent Effect” value is reported as 2.597%. For CN(Cc1ccsc1)C(=O)c1cc2c([nH]c1=O)CCCC2=O, the “Percent Effect” value was 2.933%. For CCc1cc(CN(C)C(=O)C2CC(=O)N(c3cccc(O)c3)C2)on1 (stereo not drawn), the “Percent Effect” value was -10.41%. With Cc1ccc2c(c1)C(NCc1ncnn1C)CC2 (stereo not drawn) the “Percent Effect” value was -32.91%. CO[C@@H]1CN(C)S(=O)(=O)[C@@]12CCN(Cc1ccccc1)C2 was tested, and the “Percent Effect” value was 116.7%. In the case of CC(C)[C@@H]1CN(C(=O)CN(C)Cc2ccccc2)C[C@H]1C(=O)O, the “Percent Effect” value is reported as -19.29%. With Cc1nc(CNC(=O)NCC(O)c2ccc(F)c(F)c2)cs1 (stereo not drawn) the “Percent Effect” value was 9.084%. CC(=O)N[C@@H]1CN(C(=O)c2cc3ccccc3[nH]2)C[C@H]1c1ccc(C)o1 was tested, and the “Percent Effect” value was 5.04%. With CNc1ncc(CN(C)c2nc(C)c3ccc(S(C)(=O)=O)cc3n2)cn1 the “Percent Effect” value was 9.72%. CCS(=O)(=O)N1CCC(c2nc3ccc(-c4ccccc4)cn3n2)CC1 was tested, and the “Percent Effect” value was -9.682%. For CCC(CO)N(Cc1ccc(C(=O)O)cc1)Cc1ccsc1 (stereo not drawn), the “Percent Effect” value was 4.353%. With CC(C)=CCN1C[C@H]2CC[C@@H]1CN(C(=O)c1ccc(S(N)(=O)=O)cc1)C2 the “Percent Effect” value was -17.62%. CC1(C)CN(C(=O)Nc2cc(C(F)(F)F)c[nH]c2=O)CCO1 was tested, and the “Percent Effect” value was 99.91%. With Cc1cscc1C(=O)N1CCCC1CC(=O)c1cnn(C)c1 (stereo not drawn) the “Percent Effect” value was 127.4%. CN(CCC#N)C(=O)CN1CCCC1c1cccs1 (stereo not drawn) was tested, and the “Percent Effect” value was -24.43%. CCCNC(=O)CNc1cc(C(=O)N2CCSCC2)ccc1C was tested, and the “Percent Effect” value was -10.89%. With CC(CNC(=O)c1cc(C2CC2)on1)N1CCc2ccccc21 (stereo not drawn) the “Percent Effect” value was 110.3%. N#Cc1ncn(CC(=O)Nc2cc(Cl)ccc2F)n1 was tested, and the “Percent Effect” value was -2.838%. With CN(C)C(=O)CN1C[C@@H]2CC[C@H](C1)N(Cc1c(F)cccc1Cl)C2 the “Percent Effect” value was -24.65%. CC(C)C(=O)NCCCn1ncc2c(Cl)cccc21 was tested, and the “Percent Effect” value was -4.05%. CCSCCC(=O)Nc1ncn(CC(=O)NCc2ccccc2)n1 was tested, and the “Percent Effect” value was 1.311%. In the case of Cc1nc(C)n(CC2CCCN2c2ncnc3c2CCC3)n1 (stereo not drawn), the “Percent Effect” value is reported as -5.699%. With COc1ncccc1CNCc1c(C(C)C)nn(C)c1Cl the “Percent Effect” value was -10.74%. With CCC1=N[C@@]2(CC[C@@H]3CN(Cc4ccccc4F)C[C@@H]32)C(=O)N1CC.O=C(O)C(F)(F)F the “Percent Effect” value was -10.67%. With CCO[C@@H]1CC[C@H]2[C@H]1OCCN2Cc1ccc(F)cc1 the “Percent Effect” value was 96.26%. In the case of O=C1NCCCN1Cc1nc(-c2ccc(N3CCCCC3)cc2)no1, the “Percent Effect” value is reported as -15.88%. In the case of COC(=O)c1cccn1C1CCN(S(=O)(=O)c2ccccc2)CC1, the “Percent Effect” value is reported as 89.91%. With CCCS(=O)(=O)c1ccc(N2CCN(Cc3ccccc3)CC2)nn1 the “Percent Effect” value was 5.683%. With CN(CCO)Cc1nnc(C2CCN(C(=O)c3ccccc3)CC2)n1C the “Percent Effect” value was 8.451%. CN1CCCN(c2nc(C3CCCC3)nc3c2cnn3C)CC1 was tested, and the “Percent Effect” value was 2.389%. For CC1CN(C)CCN1C(=O)c1ccn(-c2cccc(Cl)c2)n1 (stereo not drawn), the “Percent Effect” value was -2.456%. For O=C(c1nc(=O)[nH][nH]1)N1CCC2(CCCCC2)C1, the “Percent Effect” value was -9.423%. With Cc1ccc(CN2CCOC3(COCCN(S(C)(=O)=O)C3)C2)o1.O=C(O)C(F)(F)F (stereo not drawn) the “Percent Effect” value was -4.149%. For Cc1nnn2c1COCC(CNCc1nccs1)C2.O=C(O)C(F)(F)F (stereo not drawn), the “Percent Effect” value was -0.1911%. For CCN(CC)C(=O)c1nc2c(s1)CCN(C(=O)CCC(=O)OC)CC2, the “Percent Effect” value was -10.26%. In the case of CCN(C(=O)c1ccc2nnc(C3CCN(C(C)=O)C3)n2c1)C(C)C (stereo not drawn), the “Percent Effect” value is reported as -2.519%. Cc1nn(C)c(N2CCOCC2)c1CNCc1ccoc1C was tested, and the “Percent Effect” value was 153.8%. In the case of Cc1ccc(CN2CC(O)CN(C(=O)C3CC3)CC2=O)cc1 (stereo not drawn), the “Percent Effect” value is reported as 98.84%. In the case of CCc1c(C)nc(SCc2ccccn2)[nH]c1=O, the “Percent Effect” value is reported as 110.7%. For CC(NC(=O)Cn1ccc(=O)n(C)c1=O)c1cc(F)ccc1F (stereo not drawn), the “Percent Effect” value was 123.1%. With c1nc2c(c(N3CCOC(Cn4cncn4)C3)n1)CCC2 (stereo not drawn) the “Percent Effect” value was -6.426%. With CC(=O)c1cccc(OCCCC(=O)N(C)Cc2cnc(C)s2)c1 the “Percent Effect” value was -4.275%. In the case of O=C(NCC1CC[C@@H]2[C@@H]1OCCN2Cc1cccs1)c1ccco1.O=C(O)C(F)(F)F (stereo partly drawn), the “Percent Effect” value is reported as 0.6461%. With CN(Cc1nnc(C2CC2)n1C)C1CCN(Cc2nccn2C)C1 (stereo not drawn) the “Percent Effect” value was 117.3%. With COc1ccc(S(=O)(=O)NC(=O)c2c(C)noc2C(C)C)cc1C the “Percent Effect” value was -2.008%. COC(=O)c1ccc(CNCc2ccn(C)n2)cc1 was tested, and the “Percent Effect” value was 138.6%. O=S(=O)(NCCn1cc(C2CCOC2)nn1)c1ccc(Cl)cc1 (stereo not drawn) was tested, and the “Percent Effect” value was 2.449%. In the case of CCC(C(=O)N1CCCN(CCN(C)C)CC1)N1CCCC1=O (stereo not drawn), the “Percent Effect” value is reported as -2.353%. CN1CCCc2sc(C(=O)NC3CC3)nc21 was tested, and the “Percent Effect” value was -6.027%. For COC(C)(C)C(=O)N1CCC(c2cc(CN(C)C)n(C)n2)CC1.Cl, the “Percent Effect” value was 119.7%. With COc1nn(C)cc1C(=O)N1CCC(c2nnc(C(C)C)o2)CC1 the “Percent Effect” value was 80.59%. With CCCc1cc(=O)[nH]c(-c2cccc(CN3CCN4CCCC4C3)c2)n1 (stereo not drawn) the “Percent Effect” value was -7.506%. CCCc1cc(C(=O)N2CCCN(c3cccnn3)CC2)[nH]n1 was tested, and the “Percent Effect” value was -4.631%. With CCOc1ccc(C(=O)N(Cc2cnn(C)c2)C(C)C)cc1 the “Percent Effect” value was -5.805%. COc1ccc2cc(C3CN(C(=O)CCNC(C)=O)CCO3)ccc2c1 (stereo not drawn) was tested, and the “Percent Effect” value was -5.377%. For Cc1[nH]c2ccccc2c1CCNc1ncnc2c1CCNCC2, the “Percent Effect” value was -9.659%. For O=C(O)C(F)(F)F.O=C1CC(c2ccccc2)C2(CCN(C(=O)c3ccncc3F)CC2)N1 (stereo not drawn), the “Percent Effect” value was 7.558%. In the case of CC(=O)N1[C@H](Cn2cncn2)C[C@@H]2CN(Cc3ccccn3)CC[C@@H]21.O=C(O)C(F)(F)F.O=C(O)C(F)(F)F, the “Percent Effect” value is reported as 10.04%. COc1ncccc1NC(=O)C1CCS(=O)(=O)C1 (stereo not drawn) was tested, and the “Percent Effect” value was 1.624%. In the case of CC(=O)Nc1ccc2c(c1)C1(CCOCC1)C(=O)N2c1ccsc1, the “Percent Effect” value is reported as 7.168%. With CCSc1ccc(C(=O)N2CC[C@](C)(O)[C@H](C)C2)s1 the “Percent Effect” value was 109.4%. In the case of COc1cccc2c1OCC(NC(=O)NCCC(N)=O)C2 (stereo not drawn), the “Percent Effect” value is reported as 107.1%. CC(=O)N1CCCN(C2CCCCc3ccccc32)CC1 (stereo not drawn) was tested, and the “Percent Effect” value was 16.59%. With COc1coc(CN2CCCC3(CCC(=O)N(CC4CC4)C3)C2)cc1=O (stereo not drawn) the “Percent Effect” value was -7.938%. O=C(NCCNc1ncccn1)c1scnc1Cl was tested, and the “Percent Effect” value was 2.928%. For Cc1ccc(O)c(C(=O)N2CCOCC2c2c(C)nn(C)c2C)c1 (stereo not drawn), the “Percent Effect” value was 110.1%. In the case of CCN1CC(C(=O)NCc2noc(Cc3ccccc3)n2)CCC1=O (stereo not drawn), the “Percent Effect” value is reported as -8.005%. Cc1noc([C@H]2C[C@H]3OCC[C@H]3N(Cc3scnc3C)C2)n1.O=C(O)C(F)(F)F.O=C(O)C(F)(F)F was tested, and the “Percent Effect” value was -0.107%. With COc1ccc(OCc2noc(CN(C)C3CCS(=O)(=O)C3)n2)cc1 (stereo not drawn) the “Percent Effect” value was -8.185%. In the case of COCCn1cc(NCc2cccc3cn[nH]c23)cn1, the “Percent Effect” value is reported as -36.74%. Cn1ccnc1CN1CCC2(CCC(=O)N2CCN2CCCC2)CC1.O=C(O)C(F)(F)F.O=C(O)C(F)(F)F was tested, and the “Percent Effect” value was 107.9%. For CCOCC(=O)N1CC(=O)Nc2cc(Br)ccc21, the “Percent Effect” value was -5.264%. With COc1ccc(C(C)NC(=O)NCCNc2ccccn2)c(OC)c1 (stereo not drawn) the “Percent Effect” value was 23.68%. O=C(Cc1ccc(F)cc1)NCCNc1cc(N2CCCC2)cnn1 was tested, and the “Percent Effect” value was 105.1%. For CC(=O)N1CC(c2ncn(C(C)C)n2)c2cc(C(=O)NC3CC3)ccc21 (stereo not drawn), the “Percent Effect” value was -21.86%. CCC(CC)NC(=O)CN1CCSCC1 was tested, and the “Percent Effect” value was 2.417%. For CC(C)N1CCO[C@H]2CN(S(=O)(=O)c3ccc(C#N)cc3)C[C@H]21, the “Percent Effect” value was -6.179%. For O=C1NCc2ccccc2CC12CCN(Cc1c(F)cccc1Cl)C2 (stereo not drawn), the “Percent Effect” value was 159.3%. With CC(C)=CCN(C)C1CCCN(Cc2noc(C)n2)C1 (stereo not drawn) the “Percent Effect” value was 0.8027%. In the case of COCC(C)NC(=O)CCCn1cnc2ccccc2c1=O (stereo not drawn), the “Percent Effect” value is reported as 133.1%. In the case of CNCc1cc(F)ccc1Oc1ccc(Cl)cc1, the “Percent Effect” value is reported as 118.2%. In the case of Cc1c(C(=O)NC2CCCOc3cc(Cl)ccc32)cnn1C (stereo not drawn), the “Percent Effect” value is reported as 96.08%. In the case of Oc1cc(-c2cccs2)nc(C2CCCN(CC3=CCCOC3)C2)n1 (stereo not drawn), the “Percent Effect” value is reported as 158.9%. For Cc1cc(C(=O)N(Cc2c(C)nn(C)c2C)C(C)C)nc(C)n1, the “Percent Effect” value was 12.98%. In the case of COCc1ncc(CN2CC[C@@](C)(O)[C@@H](Cc3ccccc3)C2)cn1, the “Percent Effect” value is reported as -1.853%. Cc1ccc(Oc2c(F)cccc2OC[C@@H](N)CC(C)C)cc1 was tested, and the “Percent Effect” value was 105.2%. Cc1cccc(CO[C@@H]2CO[C@@]3(CCN(S(=O)(=O)N(C)C)C3)C2)n1.O=C(O)C(F)(F)F was tested, and the “Percent Effect” value was 0.8682%. For Cc1ccccc1OCCSc1nnc(CC2CCS(=O)(=O)C2)n1C (stereo not drawn), the “Percent Effect” value was 3.275%. For Cn1cc(CCNC(=O)N2CCCc3c(F)cccc32)cn1, the “Percent Effect” value was -24.48%. For CCCc1cc(C(=O)N2CC(c3ccncc3)C2)ccn1, the “Percent Effect” value was -34.73%. For Fc1cccnc1Oc1cc(F)c(CN2CCCC2)c(Cl)c1, the “Percent Effect” value was 96.1%. In the case of COCCN1CCCn2c(nc(CNC(=O)COC)cc2=O)C1.O=C(O)C(F)(F)F, the “Percent Effect” value is reported as 101.5%. With CN(C)CCN1C(=O)CO[C@@H]2CN(c3ncc(F)cn3)C[C@H]21 the “Percent Effect” value was -1.223%.

Reference: ChEMBL document CHEMBL3988442, “University of Dundee, Small-Polar-MMV Screening Library” (2021)
